# Reference: PubChem BioAssay AID686978 (National Center for Advancing Translational Sciences (NCATS), 2013)
# The whole screen tested about 420,000 compounds, of which about 64,000 (15%) were called active. Another 27% or so got no clear call; they are omitted. These entries were drawn from the full list. A number with no mark means an inactive call. Calls come from the whole dose curve; as a rule, active = well fitted inhibition curve with a large enough effect; inconclusive = small, poorly fitted or top-dose-only effect; inactive = flat fitted curve, though single readings scatter.
# Assay: qHTS for Inhibitors of human tyrosyl-DNA phosphodiesterase 1 (TDP1): qHTS in cells in absence of CPT; note: nearly all actives have a fitted effect of over 55% in size
# Conditions: DT40 Tdp1-/- hTDP1 cells, no CPT, ATP luminescence, 48 h; activity change, negative = growth inhibition: at 46.2 µM (top of the series)
# Summary of the method: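 Chicken DT40 Tdp1-/- cells complemented with human TDP1, screened without camptothecin (DMSO vehicle only), 400 cells/well. Compounds pin-transferred, cells incubated at 37 °C for at least 48 hr. Growth read as ATP-dependent luminescence (CellTiter-Glo, 30 min at RT).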
# % is set by controls: 0 for no effect and ±100 for the full control effect; potency is the fitted concentration of half-maximal effect.
Structure (SMILES),"activity change, negative = growth inhibition",Potency
O=C(Nc1ccccc1Br)c1cc(CN2CCCC2)on1,-15%,
CC(C)N(C(=O)COC(=O)c1ccccc1C(=O)N1CCN(c2ccc(F)cc2)CC1)C(C)C,-23.6%,
COc1cccc(CNC(=O)CCC2CCCN(C(=O)c3ccc(F)c(Cl)c3)C2)c1 (centres undefined),,18.4 µM (active)
CC(=O)N1CCN(CC(C)(C)NS(=O)(=O)c2ccc(C)cc2)CC1,17.7%,
O=C(c1ccc(N2CCCC2=O)cc1)N1CCN(c2ccc(C(F)(F)F)cc2[N+](=O)[O-])CC1,,2.31 µM (active)
CCOc1ccc(Cn2nnc(C(=O)NCc3ccccc3)c2N)cc1,-21.3%,
CCc1ccc(N2CC(C(=O)N3CCCCCC3)CC2=O)cc1 (centres undefined),-15.7%,
Cc1cccc(NC(=O)C2CCCN(C(=O)Nc3ccc(F)cc3)C2)c1C (centres undefined),-19%,
O=C(O)C1CCN(c2ccc([N+](=O)[O-])cc2[N+](=O)[O-])CC1,-1.31%,
O=C(/C=C/c1ccccc1[N+](=O)[O-])OCC(=O)N1CCCC1,18.5%,
O=C(CCCn1c(=O)oc2ccccc21)Nc1cccnc1,-2.31%,
C[C@@H]1CN([C@H](C)CO)C(=O)CCCn2nncc2CO[C@@H]1CN(C)C(=O)OCc1ccccc1,-13.2%,
CCOCCCN(C)C1CCN(C(=O)c2oc3ccccc3c2NC(=O)COc2cccc(C)c2)CC1,4.68%,
Cc1cc(C)nc(NC(=O)C(C)N2C(=O)c3ccccc3C2=O)n1 (centres undefined),-11.5%,
CCC(=O)Oc1cccc(C(=O)Nc2ccc(-c3nnc(-c4ccco4)o3)cc2)c1,,5.8 µM (active)
CCc1cccc(C)c1NC(=O)COC(=O)Cc1ccsc1,-18.7%,
C=C(C)CNC(=O)c1ccc(OC2CCN(C(=O)COC)CC2)cc1,-11.9%,
CCc1ccc(NC(=O)CS(=O)CC(=O)NCCCc2ccccc2)cc1 (centres undefined),-20%,
CC(C)CNC(=O)C(=O)NCC(c1ccc2c(c1)OCO2)N1CCOCC1 (centres undefined),-1.74%,
CCc1ccc(CNC(=O)CCc2nc(-c3cccs3)no2)cc1,-19.3%,
C(=Nc1ccc(/C=C/c2ccnc3ccccc23)cc1)Nc1ccc(/C=C/c2ccnc3ccccc23)cc1,,8.91 µM (active)
COc1ccc(Oc2ncc3nc(-c4ccc(F)cc4)c(=O)n(C)c3n2)cc1,-9.75%,
Cc1ccnc(NC(=O)CCNS(=O)(=O)c2ccc(C)c(C)c2)c1,0.695%,
CCOc1ccccc1-c1cc(C(=O)N2CCOCC2)c2ccccc2n1,3.51%,
O=C1/C(=C\Nc2ccccc2)CCN1c1ncccn1,-14%,
Cc1onc(-c2c(F)cccc2Cl)c1C(=O)N(C)CC(=O)Nc1cccc(F)c1,-0.215%,

Structure (SMILES),"activity change, negative = growth inhibition",Potency
O=C(OCCN1C(=O)c2ccccc2C1=O)Oc1ccccc1,3.82%,
Fc1ccc2nc(N3CCCCC3)sc2c1,3.23%,
COc1ccccc1OCCCC(=O)Nc1ccc2c(c1)OCCO2,-24.4%,
Cc1ccc(F)cc1NC(=O)c1cccc(N(C)C)c1,-1.61%,
Cc1ccc(Cl)c(OCC(=O)N2CCc3ccccc3C2)c1,-4.58%,
CCOC(=O)N1CCN(S(=O)(=O)c2cc3c(cc2C)NC(=O)CO3)CC1,-22.2%,
O=C(O)Cc1ccc(NCc2ccccc2Cl)cc1,10.5%,
Cc1nnc(C)n1/N=C/c1ccc(C(C)C)cc1,-3.59%,
COc1cc(OC)c(NC(=O)Cc2ccc(-n3c(C)nc4cccnc43)cc2)cc1Cl,,14.6 µM (active)
N#CCCCn1c(O)c(N=NC(=O)C(O)c2ccccc2)c2ccccc21 (centres undefined),13.4%,
COc1ccc(C(=O)CN2C(=O)NC3(CCc4ccccc43)C2=O)c(OC)c1 (centres undefined),-6.81%,
C(=N/N1CCN(c2ccccc2)CC1)/c1cccs1,-14.1%,
O=S(=O)(c1ccccc1)c1nc(-c2ccc(Cl)cc2Cl)oc1N1CCCCC1,,13 µM (active)
C/C(=C/c1ccccc1)C(=O)N1CCN(c2ccccc2)CC1,10.8%,
C/C=N/NC(=O)CCCC(=O)N/N=C/C,7.5%,
COC(=O)c1ccc(S(=O)(=O)N2CCC(c3nc4ccccc4o3)CC2)cc1,-27.1%,
CCOC(=O)C1CCN(S(=O)(=O)c2cc(F)ccc2OC)CC1,-17.4%,
CCCCNC(=O)CSc1nccn1Cc1ccccc1,-16.4%,
Cc1ccc2sc(NNC(=O)c3ccc4c(c3)OCCO4)nc2c1C,-29%,
Cc1ccc(S(=O)(=O)N2CCOCC2)cc1C(=O)NCc1ccc(F)cc1,-15.7%,
COc1ccc(CC2c3cc(OC)c(OC)cc3CC[N+]2(C)CCC(=O)OCCCCCOC(=O)CC[N+]2(C)CCc3cc(OC)c(OC)cc3C2Cc2ccc(OC)c(OC)c2)cc1OC (centres undefined),,13 µM (active)
C[C@H](NC(=O)NCCc1ccccc1)C(=O)O,3.87%,
COc1ccc(-c2cc(C(F)(F)F)n3nc(-c4ccccc4)cc3n2)cc1OC,,16.4 µM (active)
Cc1ccc(Cn2c(C)c3cnn(CC(=O)NCc4ccccc4)c(=O)c3c2C)cc1,,2.91 µM (active)
O=C1c2ccccc2C(=O)N1CCCc1nc(-c2ccccc2)no1,-6.95%,
COc1ccc(CCNc2cc(N3CCN(C(=O)c4ccccc4OC)CC3)ccc2[N+](=O)[O-])cc1OC,,9.2 µM (active)

Structure (SMILES),"activity change, negative = growth inhibition",Potency
COc1cccc(-c2cnc3c(NC(C)=O)cc(-c4cc(F)ccc4OC)cn23)c1,,23.1 µM (active)
O=C1CN(C(=O)COC(=O)c2cnc(Cl)c(Cl)c2)c2ccccc2N1,-4.12%,
COc1cc(C2C(C(=O)c3cccs3)=C(O)C(=O)N2CCN2CCOCC2)ccc1OCCC(C)C (centres undefined),-0.632%,
CC(C)CCNC(=O)CCNS(=O)(=O)c1ccc(Cl)cc1,-5.64%,
CCc1ccc(C2C(C(=O)Nc3ccccc3)=C(C)Nc3c(C(=O)Nc4ccc(C)cc4)cnn32)cc1 (centres undefined),,23.1 µM (active)
Cc1ccccc1C1=NC(C(F)(F)F)(C(F)(F)F)c2c(n(-c3ccc(F)cc3)c(=O)[nH]c2=O)N1,,23.1 µM (active)
CCCn1c(=O)c2ccccc2n2c(SCC(=O)/C(C#N)=C(\C)N)nnc12,-25.6%,
CCOC(=O)c1oc2c(CN3CCN(CCO)CC3)c(O)c(CC)cc2c(=O)c1-c1nc2ccccc2s1,-7.24%,
O=C(C1CC(=O)N(c2ccc(Br)cc2)C1)N1CCCC1 (centres undefined),-3.38%,
CS(=O)(=O)N(CC(=O)N1CCc2ccccc2C1)c1ccc(Br)cc1,-22.6%,
O=C1NC(=O)C2C1C(c1ccc([N+](=O)[O-])cc1)=NN2Cc1ccccc1 (centres undefined),7.2%,
O=S(=O)(NCc1cccnc1)c1ccc(Br)s1,-14.7%,
COc1ccc(NC(=O)CSc2nc(SC)ns2)c(OC)c1,-27.9%,
Cc1ccc(OCCC(=O)Nc2ccc(S(=O)(=O)Nc3nccs3)cc2)cc1,22.2%,
CN1OC[C@@H]2CN(C(=O)C(C)(C)C)[C@H](c3ccc(-n4ccnc4)cc3)C[C@@H]21,0.376%,
Cc1ccc(S(=O)(=O)c2c(N)n(C)c3nc4ccccc4nc23)cc1,,13 µM (active)
CCCCC1N2CC3([N+](=O)[O-])CN1CC([N+](=O)[O-])(C2)C3(C)C (centres undefined),-17.4%,
COCC(=O)Nc1c(C(=O)N2CCCC2)oc2ccccc12,-12%,
Cc1cc(NC(=O)CSc2nnc(-c3ccco3)n2N)no1,-0.944%,
N#C/C(=C/c1cccc([N+](=O)[O-])c1)c1nnc2n1CCCCC2,,13 µM (active)
CC1(C)C(=O)C2(CCCCC2)C(=O)OC1c1cccs1 (centres undefined),-15.1%,
CN(C)S(=O)(=O)c1cccc(-c2nn(-c3ccccc3)cc2/C=C2\SC(=S)N(CC(=O)O)C2=O)c1,19.6%,
COc1cccc(CCNC(=O)c2cccc(NC(=O)C3=C(C)OCCS3)c2)c1,-62.7%,
COC(=O)CCNc1ccc2c(c1)OCCO2,-12.9%,
CCOC(=O)C1CCN(Cc2c(C(=O)N3CCOCC3)nc3c(C)cccn23)CC1,-8.96%,
O=S1(=O)CC(N2CCN(CCO)CC2)CN1Cc1cn(Cc2ccc(Cl)cc2)nn1 (centres undefined),-19.6%,

Structure (SMILES),"activity change, negative = growth inhibition",Potency
Cc1cc(C(=O)CCl)c(C)n1CC1COc2ccccc2O1 (centres undefined),,2.59 µM (active)
COC(=O)CCc1sc(Nc2ccc(Br)cc2)nc1-c1ccc(OC)cc1,,13 µM (active)
CCCCC(O)(CCCC)C(=O)NN(C(=O)CCl)c1ccccc1,,20.6 µM (active)
COC(=O)Cc1ccc(OCC(=O)NC2CCCC2)cc1,0.278%,
Cc1cc(C)c(S(=O)(=O)N2C=CC(C(F)(F)F)=NCC2)c(C)c1,-29.9%,
O=C(c1ccco1)n1nc(-c2ccc(Cl)cc2)nc1NCc1ccccc1,,18.4 µM (active)
CCOc1cc(C2C(C(=O)Nc3ccc(OC)cc3)=C(C)Nc3nc(SC)nn32)ccc1O (centres undefined),-2.38%,
O=C(O)CCn1c(SCc2cc(=O)n3ccccc3n2)nc2ccsc2c1=O,-2.92%,
O=S(=O)(Cc1cc(Cl)nc(-c2cccnc2)n1)c1ccccc1,-24.3%,
COc1cc(C(=O)N(Cc2ccc(N(C)C)cc2)C2CCS(=O)(=O)C2)cc(OC)c1OC (centres undefined),-20.2%,
O=C1OC(C(O)CO)C(O)=C1O (centres undefined),-6.15%,
CN(Cc1ccc(F)cc1)C(=O)COc1ccc2ccccc2c1,-15.6%,
Cc1cc(NC(=O)CCC2COc3ccccc3O2)no1 (centres undefined),-10.2%,
S=C(NN=Cc1ccccn1)Nc1ccccn1,,1.46 µM (active)
N/C(=N\OC(=O)Nc1ccccc1)c1ccno1,-3.56%,
CCCc1cc(=O)oc2c(C)c(O)c(CN3CCCCC3)cc12,-0.456%,
C[C@H]1CN([C@@H](C)CO)C(=O)CCCn2nncc2CO[C@@H]1CN(C)S(=O)(=O)c1cccc(C#N)c1,3.79%,
CN1CCN(S(=O)(=O)c2ccc(NC(=O)C3CCCO3)cc2)CC1 (centres undefined),-6.78%,
COc1cccc(CNC(=O)CCN2C(=S)NC(C)(C)CC2C)c1 (centres undefined),12.4%,
COc1ccccc1C1CC(=O)n2c(nc(-c3ccccc3)c2-c2ccccc2)S1 (centres undefined),4.33%,
COc1ccc(NC(=O)CSc2nc3ccccc3c(=O)n2C)cc1,,10.3 µM (active)
Cn1c2ccccc2n2c(=O)c(=O)n(CC(=O)c3ccc(F)cc3)nc12,1.31%,
O=C(O)C1CCCCC1C(=O)Nc1ccc(Cl)cc1 (centres undefined),-8.69%,
CCOCCc1nn2c(=O)cc(CSCC(=O)Nc3cccc(C)c3C)nc2s1,-7.26%,
COc1ccccc1NC(=O)CCC(=O)N1CC(C)Oc2ccc(C)cc21 (centres undefined),,16.4 µM (active)
CCOc1c(CNCc2ccc(C(=O)O)cc2)cccc1OC,-12.9%,
